Measured values from the supplement of paper PMC3334620.
Whole data set: some 33,000 sequences, median “E-score (-0.5 to 0.5)” near -0.032, cut for the highest 2% near 0.36. The sample holds the highest values, similar sequences and a random draw of the others, so the mix is not that of the screen.

Each sequence was assayed against T1, Sko1 (UniProt Q02100) (assay: PBM E-score (8-mer binding enrichment) (E-score (-0.5 to 0.5)); higher = stronger / more preferred TF binding). Conditions: protein concentration: 200 nM; construct: GST-full length.
T1 sequence: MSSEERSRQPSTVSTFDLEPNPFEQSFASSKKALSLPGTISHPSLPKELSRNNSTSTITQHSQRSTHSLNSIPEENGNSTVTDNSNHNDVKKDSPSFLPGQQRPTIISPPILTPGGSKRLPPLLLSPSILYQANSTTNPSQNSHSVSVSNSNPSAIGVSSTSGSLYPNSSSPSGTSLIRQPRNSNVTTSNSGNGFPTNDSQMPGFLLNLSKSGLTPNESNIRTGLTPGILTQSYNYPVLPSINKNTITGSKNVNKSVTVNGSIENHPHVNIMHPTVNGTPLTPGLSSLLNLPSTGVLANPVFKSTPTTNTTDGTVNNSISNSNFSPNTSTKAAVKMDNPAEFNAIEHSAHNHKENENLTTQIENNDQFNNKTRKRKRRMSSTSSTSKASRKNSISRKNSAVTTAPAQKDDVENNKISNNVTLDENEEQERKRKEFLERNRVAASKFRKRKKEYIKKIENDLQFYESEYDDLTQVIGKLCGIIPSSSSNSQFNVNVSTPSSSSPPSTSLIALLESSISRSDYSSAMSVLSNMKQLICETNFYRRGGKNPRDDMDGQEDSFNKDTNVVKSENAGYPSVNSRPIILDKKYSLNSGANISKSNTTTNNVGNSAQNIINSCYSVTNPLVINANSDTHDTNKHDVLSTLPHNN
Method: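 Universal 'all 10-mer' protein binding microarrays (Agilent AMADID 015681) probed with GST-tagged S. cerevisiae TFs (full-length or DBD) made by in vitro transcription/translation (PURExpress), about 100-200 nM. Bound TF was detected with fluorescent anti-GST. Each ungapped 8-mer (which stands for itself and its reverse complement) is scored by the PBM enrichment score (E-score), a modified Wilcoxon-Mann-Whitney statistic from -0.5 to +0.5, computed with the Universal PBM Analysis Suite. Scale: above 0.35 generally sequence-specific binding.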

| Sequence | PBM E-score |
| --- | --- |
| GTACATGA | 0.184 |
| CATCATAG | 0.361 |
| CTATAGGA | 0.0338 |
| ATCGTCCC | -0.0614 |
| AATCCAAT | 0.0698 |
| TTGTGAAA | 0.119 |
| CGGACTGC | -0.0639 |
| AGTGACAT | 0.361 |
| AATGACCA | 0.0136 |
| GGTATTAC | 0.204 |
| ACCTGGCG | -0.109 |
| AGTTGAAT | 0.135 |
| ACTGGTTC | -0.132 |
| CTTTCGTA | 0.339 |
| CACGCACA | 0.222 |
| ATGCCGTG | -0.111 |
| ACGTAGGC | 0.425 |
| TACGTATA | 0.483 |
| AGAAACTG | 0.0191 |
| CAGGCTCC | -0.335 |
| CGCATACG | 0.378 |
| ACGTATAG | 0.437 |
| AGCGTATA | 0.15 |
| GATTACGA | 0.418 |
| AACCTTCT | -0.298 |

| Sequence | PBM E-score |
| --- | --- |
| ATTCAAGA | 0.0257 |
| TCCGAACA | -0.124 |
| ACGTACTA | 0.426 |
| CCGTCTGC | -0.109 |
| AGCCAATG | -0.049 |
| GAAGGTAA | 0.0069 |
| CGAAGGGC | -0.104 |
| AACACCAA | 0.109 |
| AAAGTAAC | 0.0224 |
| CGTAATTC | 0.435 |
| TAACGCCA | 0.144 |
| ATCACTCC | -0.0415 |
| GAGCCCTC | -0.351 |
| AGCGTCAT | 0.445 |
| ATACGTCG | 0.422 |
| TGACGCCA | 0.453 |
| ATGTGTGG | -0.144 |
| GTCGTACA | 0.0687 |
| CATGCGTA | 0.38 |
| GATCATAC | 0.14 |
| GAAGTATC | 0.0123 |
| AAGATTAG | 0.062 |
| ACCGTACG | 0.145 |
| ATACGGAT | 0.111 |
| CGTCATGA | 0.471 |

| Sequence | PBM E-score |
| --- | --- |
| ACGCACAT | 0.387 |
| CGATCCGC | -0.0715 |
| GTGAGGTA | 0.0525 |
| ATAAATAC | 0.23 |
| AACTGACA | 0.183 |
| GCGTGCGA | -0.0187 |
| GGGTCAGA | -0.219 |
| CGCGTATC | 0.232 |
| CGTAGCAC | 0.295 |
| ATTTTACC | 0.252 |
| CGAACGTC | 0.238 |
| GGTCATTA | 0.232 |
| ATATGACC | 0.00457 |
| CATGACTA | 0.0134 |
| AAACTGAG | -0.159 |
| CGTATGTA | 0.367 |
| ACCGTATA | 0.0367 |
| AGGCCAGG | -0.292 |
| AACGTCAC | 0.471 |
| ACGTGTAA | 0.386 |
| CCTCATGC | -0.142 |
| CGGTGACA | -0.0125 |
| GCTATACC | -0.171 |
| AGCCGAAT | -0.104 |
| ATATTTCG | 0.235 |

| Sequence | PBM E-score |
| --- | --- |
| ACCCACGT | 0.374 |
| AGGCGCGG | -0.242 |
| CTCCAAGA | -0.189 |
| ACTCGTCA | 0.404 |
| ACGTGTGA | 0.401 |
| CAGACCTA | 0.125 |
| GGTAACCA | -0.101 |
| AGGTATTC | 0.0465 |
| AAGGATCG | 0.0147 |
| CCCGCTAC | -0.15 |
| ATCCACGC | -0.0735 |
| GAAGGAAC | -0.138 |
| CCGCGTAA | 0.318 |
| ATCTTGCC | -0.0574 |
| AGGGCGAT | -0.0344 |
| ATACGTTC | 0.374 |
| TGTATTAA | 0.182 |
| ACACACGT | 0.433 |
| CGTCACGC | 0.433 |
| CCGTAGTC | -0.266 |
| AGCGTACA | 0.0563 |
| GGACCGCC | -0.415 |
| CTCCGCCC | -0.254 |
| GACGTGCC | 0.266 |
| TAGGATGA | 0.136 |

| Sequence | PBM E-score |
| --- | --- |
| CGCTAAGA | 0.0374 |
| ACGAGTCC | -0.0325 |
| AACACAAA | 0.0722 |
| CGTGTGGA | 0.00704 |
| GGTACGGA | -0.174 |
| CCCCCCAC | -0.372 |
| CAAGGCAA | -0.136 |
| AGTCGTAT | 0.0845 |
| CTGCGTCC | -0.112 |
| CAGTCTTC | -0.187 |
| GCGTAGTA | 0.279 |
| GCGTCACC | 0.341 |
| CGATCTAA | 0.0385 |
| GACGTCAA | 0.47 |
| CACTACCA | -0.029 |
| CCGTGCGC | -0.067 |
| CGGTCATC | -0.0713 |
| CGGGCTCC | -0.343 |
| ACCGCTTA | -0.00218 |
| CATTGACC | 0.114 |
| GGTAACTA | 0.0515 |
| GGTAGCCA | -0.238 |
| TATTACGA | 0.414 |
| CCTCACAG | -0.175 |
| GACGTGGA | 0.23 |

| Sequence | PBM E-score |
| --- | --- |
| AAACGTCA | 0.47 |
| CTGTAATA | 0.042 |
| CTGTCATC | 0.0473 |
| AATACGAC | 0.22 |
| ACGTATGG | 0.441 |
| AAGTGACT | -0.0253 |
| ATCTGTAG | -0.0704 |
| GTGTAATA | 0.221 |
| AAGACGAC | 0.0714 |
| AAGTAAGT | 0.0641 |
| AGCGGTTG | -0.0753 |
| TACACCGA | -0.177 |
| ATATAGAG | -0.151 |
| ACTCTTCC | -0.0697 |
| AGGTCACC | -0.128 |
| GTACATTA | 0.295 |
| ACGCCCTC | -0.134 |
| GTGTTCTA | 0.0982 |
| ATGACGCA | 0.492 |
| AATTACGG | 0.26 |
| GACGTGAC | 0.432 |
| CTTCCTGC | -0.256 |
| GTCATAGA | 0.406 |
| CCTACAGG | -0.365 |
| GGGATAGA | -0.0751 |

| Sequence | PBM E-score |
| --- | --- |
| ACTCTCTG | -0.135 |
| CATCGTCA | 0.395 |
| CGGACGTC | 0.292 |
| ACAACGAA | 0.0922 |
| ATACGACG | 0.234 |
| CCTCGTCA | 0.381 |
| GCAGATGA | -0.0175 |
| CGTGCGCA | 0.205 |
| GACGTCGC | 0.334 |
| CCCGTCAA | -0.0876 |
| GAGCGTAA | 0.218 |
| TGAGTACA | -0.0184 |
| ACGTGAAA | 0.386 |
| CGACGTCG | 0.209 |
| CTAGTTAC | 0.099 |
| ACTCAAAC | 0.0881 |
| CTAACGTA | 0.374 |
| AATACGGA | 0.138 |
| CGTTGAGA | 0.0138 |
| AGTATGAG | 0.129 |
| GAAGTCGC | -0.139 |
| CATTACAC | 0.198 |
| AAACGTCT | 0.341 |
